High-throughput results deposited in PubChem by National Center for Advancing Translational Sciences (NCATS).
RXFP1 antag = antagonists of human relaxin receptor RXFP1 | HEK293-RXFP1, relaxin-stimulated cAMP HTRF, 30 min; stronger effect = lower value | activity change, negative = inhibition, % at 57.5 µM | 350,000 compounds, 0.59% hits;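 active = activity change of -60% or lower, but not beyond a set lower limit; inconclusive = change between -60% and -40%, or beyond the set limit; inactive = change above -40%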
RXFP1 ag = activates the human relaxin receptor RXFP1. HEK293T-RXFP1 cAMP TR-FRET, 30 min; response scale: percent of porcine relaxin response, buffer zero. 370,000 compounds, 0.3% hits. Q9HBX9. AID 2676. Potency, µM (series often up to 57.5 µM), for inactives: at the highest dose activation, hits mostly activators; active = well fitted activation curve with a large enough effect; inconclusive = small, poorly fitted or top-dose-only effect; note: potency is the fitted concentration of half-maximal effect; nearly all actives have a fitted effect of over 60% in size
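cAMP rise read by TR-FRET after 30 min, 37C compound exposure (up to 58 uM) in RXFP1-transfected HEK293 cells with Ro 20174 present. EC50 from Hill-equation fits, with 29 nM porcine relaxin as 100% and buffer as basal.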
KCNH2 3.1 block = inhibitors of human KCNH2 3.1 potassium channel isoform | U2OS KCNH2 3.1, thallium flux FluxOr; stronger effect = lower value | activity change, % (tested at about 1.8 µM) | 340,000 compounds, 0.95% hits;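 active = maximum activity change below -70%; inconclusive = maximum activity change from -70% to -50%; inactive = maximum activity change above -50%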;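 note: thallium influx rate constant from kinetic fluorescence after stimulation buffer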
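Measured as rate of thallium-driven FluxOr signal in transduced U2OS cells carrying the 3.1 channel, read kinetically for 2 min upon stimulation; values are rate constants scaled to DMSO control wells.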
Akt phos inh = inhibitors of Akt phosphorylation | activity change, % for hits at 50 µM | Neuro2A IGF-stimulated pAkt S473 HTRF, 20 min; stronger effect = lower value | 360,000 compounds, 0.32% hits; in the data active = activity change below about -80%; inconclusive = mostly about -51% to -80%
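Single-point screen (50 µM final compound) in Neuro2A cells stimulated 20 min with 6 nM IGF at 37 deg C. After lysis, Ser473-phosphorylated Akt read by HTRF (ex 330 nm, em 615/665 nm) as the 665/615 ratio.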
hERG WT inh = inhibitors of human wildtype KCNH2 potassium channel | Q12809 | U2OS, BacMam KCNH2, thallium flux FluxOr; stronger effect = lower value | activity change, % at 1.84 µM | 340,000 compounds, 0.37% hits | AID 720551;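 active = maximum activity change below -70%; inconclusive = maximum activity change between -70% and -50%; inactive = maximum activity change above -50%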
Target sequence (Q12809 whole entry, looked up): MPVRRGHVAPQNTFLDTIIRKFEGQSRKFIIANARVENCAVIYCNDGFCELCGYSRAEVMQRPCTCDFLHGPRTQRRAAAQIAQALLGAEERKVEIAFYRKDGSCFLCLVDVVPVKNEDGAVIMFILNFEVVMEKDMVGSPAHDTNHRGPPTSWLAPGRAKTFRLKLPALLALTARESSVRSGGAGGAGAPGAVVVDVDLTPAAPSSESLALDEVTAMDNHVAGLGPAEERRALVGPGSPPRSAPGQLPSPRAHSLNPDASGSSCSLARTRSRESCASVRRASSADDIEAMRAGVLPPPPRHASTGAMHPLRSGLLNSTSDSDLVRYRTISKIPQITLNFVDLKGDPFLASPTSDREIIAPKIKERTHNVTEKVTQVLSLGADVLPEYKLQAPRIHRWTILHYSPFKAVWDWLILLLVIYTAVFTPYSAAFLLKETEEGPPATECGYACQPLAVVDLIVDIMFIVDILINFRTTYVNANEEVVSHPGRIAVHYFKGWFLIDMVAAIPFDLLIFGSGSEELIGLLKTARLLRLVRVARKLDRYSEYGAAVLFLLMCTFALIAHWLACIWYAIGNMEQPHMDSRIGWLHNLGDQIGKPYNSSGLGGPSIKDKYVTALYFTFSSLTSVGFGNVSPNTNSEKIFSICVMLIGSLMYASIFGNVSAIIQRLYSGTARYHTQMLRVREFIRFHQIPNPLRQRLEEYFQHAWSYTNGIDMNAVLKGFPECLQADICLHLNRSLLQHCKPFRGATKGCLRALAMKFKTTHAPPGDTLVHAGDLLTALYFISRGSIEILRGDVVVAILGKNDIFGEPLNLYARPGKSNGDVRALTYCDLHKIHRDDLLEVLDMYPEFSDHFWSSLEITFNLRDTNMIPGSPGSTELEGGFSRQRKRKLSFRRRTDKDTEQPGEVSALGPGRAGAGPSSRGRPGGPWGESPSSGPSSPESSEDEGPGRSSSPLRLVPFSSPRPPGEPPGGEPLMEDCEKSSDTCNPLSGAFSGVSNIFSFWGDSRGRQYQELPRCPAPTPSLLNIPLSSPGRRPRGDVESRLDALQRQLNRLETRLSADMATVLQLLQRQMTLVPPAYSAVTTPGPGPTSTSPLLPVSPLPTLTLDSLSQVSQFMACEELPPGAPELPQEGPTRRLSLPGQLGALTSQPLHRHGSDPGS
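U2OS cells transduced with wild-type KCNH2 virus are loaded with FluxOr dye for 45 min, and thallium flux is measured in kinetic reads before and after stimulation buffer. Rate constants are normalized to DMSO controls.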
* marks the source's active call; other numbers are inactive results; i = inactive; u = inconclusive; x = not tested or not shown. This is a sample that favours compounds with a hit; in the whole collection about 1.7% have one here. % is set by controls: 0 for no effect and ±100 for the full control effect.

SMILES	RXFP1 antag	RXFP1 ag	KCNH2 3.1 block	Akt phos inh	hERG WT inh
COc1ccc(CN2CCCC(C(=O)c3ccc(Cl)cc3)C2)cc1Cn1cccn1 (stereo not drawn)	-13	3%	-96*	i	-106*
O=c1cc(-c2c(O)c3ccccc3n(Cc3ccccc3)c2=O)[nH][nH]1	-84*	1%	-4	i	x
CCC(C(=O)NCCc1ccco1)n1nc(C)c2c(C)n(-c3ccccc3)nc2c1=O (stereo not drawn)	-11	2%	1	i	5
Cc1nc(SCC(=O)NCc2cccs2)nc(C)c1C	-6	3%	5	i	-2
Cc1cccc(OCC(=O)Nc2cccc(C(=O)Nc3ccccc3C(=O)O)c2)c1	-10	-3%	-18	i	5
Cc1cc(C)cc(NC(=O)CSc2ccc(-c3ccco3)nn2)c1	-2	3%	0	i	-3
Nc1nonc1C(=O)NCCN=Cc1cc(Cc2ccccc2)cc(Br)c1O	-73*	2%	-1	i	4
CC(c1ccccc1)N(CC(=O)NC1CCCCC1)S(=O)(=O)c1cccc(C(F)(F)F)c1 (stereo not drawn)	-12	1%	17	i	-15
N#C/C(=C\c1c(Cl)cccc1Cl)c1nc2ccccc2[nH]1	-3	-2%	9	i	10
O=C(OCc1cccc([N+](=O)[O-])c1)c1ccncc1	-7	7%	20	i	-2
O=C(NCCc1ccccc1C(F)(F)F)c1cc(COc2ccccc2)on1	-4	x	-111*	i	-18
CCCN(CC(=O)Nc1ccccc1C)C(=O)C1CCN(S(=O)(=O)c2ccc3c(c2)OCCO3)CC1	8	x	0	i	-2
COC(=O)N/N=C/c1cccc(OCCSc2ccc(Cl)cc2)c1	-62*	2%	-22	i	-4
Cc1cccc(C(=O)NCCNC(=O)c2cccc(C)c2)c1	-9	3%	x	i	-264*
c1cc(C2CCCCC2)ccc1Oc1nc(N2CCOCC2)nc(N2CCOCC2)n1	-8	-2%	-71*	i	3
NC(=O)c1ccc(NC(=O)COc2coc(CN3CCc4ccccc4C3)cc2=O)cc1	-14	2%	-14	i	-9
CC(=O)C1=C(O)C(=O)N(c2cc(C(C)(C)C)on2)C1c1ccc(C(C)C)cc1 (stereo not drawn)	8	1%	-13	i	-4
Cc1cc(C)cc(NC(=O)CCc2c(C)nc3nc(CNC(=O)c4cccc(F)c4)nn3c2C)c1	2	4%	x	x	x
CCC(CC)c1nnc(NC(=O)CC(C)c2ccccc2)s1 (stereo not drawn)	8	1%	-72*	i	-5
CCCCC(CC)C(=O)Nc1cc(C(=O)NCCC)ccc1N1CCC2(CC1)CC(c1ccccc1)=NO2 (stereo not drawn)	x	0%	-94*	i	-109*
Cc1cc(/C=C2\NC(=S)N(C)C2=O)ccc1N1CCCC1	-8	-5%	x	i	-80*
CCOc1ccc(/C=C2\SC(=S)N(N3C(=O)C4CC4C3=O)C2=O)cc1 (stereo not drawn)	u	4%	-99*	i	-6
CCc1ccc(N2CC(C(=O)OCC(=O)Nc3cc(C)on3)CC2=O)cc1 (stereo not drawn)	-10	0%	3	-89%*	1
COc1cc(C(=O)Nc2nnc(S(=O)(=O)N(C)c3ccccc3)s2)cc(OC)c1OC	-64*	0%	x	x	x
O=C(O)Cc1sc(NCc2ccco2)nc1-c1ccccc1	-7	-1%	5	i	-1
SMILES	RXFP1 antag	RXFP1 ag	KCNH2 3.1 block	Akt phos inh	hERG WT inh
O=c1[nH]c(=O)n(Cc2ccccc2)c2nc(-c3ccc(Oc4ccc(F)cc4)c([N+](=O)[O-])c3)n(CCO)c12	-18	-3%	-86*	i	-28
CC(C)C(NC(=O)C1CCCCC1)C(=O)NCc1ccccn1 (stereo not drawn)	-8	0%	-13	i	13
CCN(CC)CCN(C(=O)/C=C/c1cccs1)c1nc2ccc(C)cc2s1	0	2%	-99*	i	-148*
CCC(=O)Nc1c(C)c(CC)nc2ccccc12	-1	1%	-7	i	x
COC(=O)c1ccccc1NC(=S)N1CCN(c2ccccc2)CC1	4	1%	13	i	3
COC(=O)C(C)Sc1ccc2nnc(-c3ccccc3)n2n1 (stereo not drawn)	0	25µM*	-10	i	7
Cc1ccc(S(=O)(=O)Nc2cc(C(F)(F)F)ccc2N2CCOCC2)cc1C	-5	2%	-92*	i	-5
CC(Cc1ccccc1)Nc1ncnc2c1ncn2C1OC(CO)C(O)C1O (stereo not drawn)	x	x	-4	i	10
COC(CNC(=O)c1ccc(-n2c(=S)[nH]c3ccccc3c2=O)cc1)OC	-75*	0%	-32	i	10
COc1ccc([N+](=O)[O-])cc1N(CC(O)CN(C)C)S(=O)(=O)c1ccccc1 (stereo not drawn)	x	4%	-3	i	7
COc1ccc(NC(=O)CC(C)NCCCN2CCCC2=O)cc1 (stereo not drawn)	-5	3%	7	i	-333*
O=C(Nc1ccc(OCC(=O)N2CCOCC2)cc1)c1cccc(Cl)c1	-4	1%	11	i	-9
Cc1ccc(C(=O)Nc2nc(C(C)(C)C)cs2)s1	-22	2%	-17	x	-6
CCOc1cc(/C=C(\C#N)C(=O)NCC2CCCO2)ccc1OCC(N)=O (stereo not drawn)	-7	1%	-185*	i	-136*
CCN1CCN(Cc2ccc(OC)c(OCc3ccccc3)c2)CC1	14	0%	11	i	10
CC1CCc2cc(F)ccc2N1C(=O)CSc1nnc2c(n1)[nH]c1ccccc12 (stereo not drawn)	-62*	0%	-1	i	-1
O=C(c1ccc([N+](=O)[O-])cc1)N1CCN(C(=O)C2CCCCC2)CC1	8	-1%	-71*	i	0
CCCCNC(=O)Cn1cnc2ccc(S(=O)(=O)N3CCC(C)CC3)cc2c1=O	-14	2%	-12	i	-2
COc1ccc(NC(=O)CSc2nc3c(c(=O)n2-c2ccccc2OC)SCC3)cc1	2	2%	-8	i	23
O=C(CCl)Nc1ccccc1C(=O)NCc1ccccc1	-4	2%	-109*	i	-7
Cc1cccc(Nc2nc(-c3ccc(O)cc3O)cs2)n1	-79*	1%	-4	i	-13
O=C1CC(c2ccccc2)(c2ccccc2)c2ccccc21	u	x	-103*	i	-95*
O=C(N/N=C/C=N/NC(=O)c1ccco1)c1ccco1	1	0%	-16	i	-4
